The nature of test [1]: NCI Yeast Anticancer Drug Screen. Data for the rad50 strain (AID 155).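 Also: 0% = growth of vehicle-only cultures of the same strain.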 Conditions: S. cerevisiae rad50 strain growth inhibition; at 50.0 µM; stronger effect = higher value. An outline of the steps: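 Yeast carrying a defined DNA repair defect were exposed to test compounds, and growth was compared with vehicle-treated controls to give percent inhibition.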
The nature of test [2]: NCI Yeast Anticancer Drug Screen. Data for the mec2-1 strain (AID 157). As to conditions: S. cerevisiae mec2-1 strain, at 50.0 µM, stronger effect = higher value. An outline of the steps:
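Readout is yeast growth inhibition, normalised to vehicle-treated controls, in the mec2-1 strain exposed to compound.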

Test [3] is described as follows: NCI Yeast Anticancer Drug Screen. Data for the sgs1 mgt1 strain (AID 161).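 Also: 0% = growth of cultures given vehicle only.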 Conditions: S. cerevisiae sgs1 mgt1 strain, at 50.0 µM, stronger effect = higher value. An outline of the steps:
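Growth of a repair-deficient yeast mutant was monitored after compound treatment and expressed as inhibition relative to vehicle-treated cultures.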

Test [4] can be described thus: NCI Yeast Anticancer Drug Screen. Data for the cln2 rad14 strain (AID 165).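 Also: 0% = growth equal to vehicle treated cultures.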 Conditions: S. cerevisiae cln2 rad14 strain, at 50.0 µM, stronger effect = higher value. An outline of the steps: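 Relative to vehicle controls, growth inhibition of compound-treated cln2 rad14 yeast was recorded.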
Test [5] can be described thus: NCI Yeast Anticancer Drug Screen. Data for the bub3 strain (AID 167). Conditions: S. cerevisiae bub3 mutant strain, at 50.0 µM, stronger effect = higher value. An outline of the steps: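 Compounds were applied to a genetically altered yeast strain carrying a cell-cycle control defect. Growth inhibition was scored against vehicle-treated controls.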
Test [6] can be described thus: NCI Yeast Anticancer Drug Screen. Data for the mlh1 rad18 strain (AID 175). As to conditions: S. cerevisiae mlh1 rad18 strain growth inhibition; at 50.0 µM; stronger effect = higher value. An outline of the steps: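 Test agents were incubated with a yeast strain of defined genotype (DNA damage repair defect). Inhibition of growth was derived by comparison with vehicle-exposed cultures.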

The results in this text go back to PubChem BioAssay (NCI).

Compounds without any hit were thinned out: in the full panel of roughly 79,000, 15% have a hit. Values without a mark were called inactive. Active and inactive are the calls of the source. Rule as the data show it: active = growth inhibition above about 70%; inactive = the rest.

Take `CC1(C)SC(C)(C)C1=O`: the growth inhibition in test [1] was -13.6%; in test [2], -7.35%; in test [3], -0.6%; in test [4] it was -36.8%; in test [5], 2.05%; in test [6], -5.15%.
On to `NCC(=O)NC1CCCCC1`, for which the growth inhibition in test [1] is 30.6%; in test [2], 1.85%; in test [3], -8.45%; in test [4], 25.4%; in test [5] it was -3.65%; in test [6], 5.3%.
Consider `CCN(C)c1ccccc1`, for which the growth inhibition is -5.8% in test [1]; -27.8% in test [2]; -3.2% in test [3]; -31.9% in test [4]; -6.6% in test [5]; 11.2% in test [6].
For the compound `CC(C)(C)C(=O)Nc1c(Cl)c(C2CC2)nn1-c1ccccc1`, the growth inhibition in test [1] is 7.55%; in test [2], -0.55%; in test [3] it was 24.7%; in test [4], 11.3%; in test [5], 22.4%; in test [6], 19.4%.
Take `N#Cc1c(-c2ccc([N+](=O)[O-])cc2)c(C#N)c(=O)n(NS(=O)(=O)c2ccccc2)c1-c1ccccc1`: the growth inhibition in test [1] was 7.1%; in test [2] it was 13.3%; in test [3], -2.45%; in test [4], 4.05%; in test [5], 6.25%; in test [6] it was 26.4%.
In the case of `c1ccc(COC[C@H]2O[C@@H](c3ccccc3)C[C@@H](OCc3ccccc3)C2OCc2ccccc2)cc1` (stereo partly specified), the growth inhibition in test [1] is -20.3%; in test [2] it was -11.6%; in test [3] it was -1.95%; in test [4], -0.45%; in test [5], -11.6%; in test [6] it was 5.4%.
For `CCN(CC)CCC(O)(Cc1ccccc1)c1cccc(Cl)c1` (stereo unspecified), the growth inhibition in test [1] was 21.6%; in test [2], 7.95%; in test [3], 5.75%; in test [4] it was -67.5%; in test [5], 16.6%; in test [6], 21.4%.
On to `COC1(OC)N=C(N)C2(C#N)C(C)=C3NCN(C)N=C3C12C#N` (stereo unspecified), for which the growth inhibition was 8.15% in test [1]; 3.2% in test [2]; -44% in test [3]; -6.7% in test [4]; -33.8% in test [5]; -51% in test [6].
Regarding `Nc1cccc2c1CCC=C2`, the growth inhibition was -0.05% in test [1]; -6.5% in test [2]; -3.55% in test [3]; -6% in test [4]; 7.6% in test [5]; -1.9% in test [6].
For `COc1cc(C2c3cc4c(cc3C(OC(=O)C[n+]3ccccc3)C3COC(=O)C23)OCO4)cc(OC)c1OC` (stereo unspecified), the growth inhibition is 28.7% in test [1]; -9.15% in test [2]; 1.7% in test [3]; -4.75% in test [4]; 18.8% in test [5]; 16.5% in test [6].
On to `CN(C)CCNC(=O)c1cccc2c(Nc3ccc(S(N)(=O)=O)cc3)c3ccccc3nc12`, for which the growth inhibition is -43.7% in test [1]; 4% in test [2]; -43.1% in test [3]; 17.9% in test [4]; -23.6% in test [5]; 11.1% in test [6].
With `CNC(=S)NC`, the growth inhibition in test [1] is 11.9%; in test [2], 11.1%; in test [3], 13.4%; in test [4] it was -51.1%; in test [5] it was 0.2%; in test [6], -13.8%.
As to `CC1CCCNC1C` (stereo unspecified), the growth inhibition was -21% in test [1]; -24.1% in test [2]; -11.1% in test [3]; -29% in test [4]; -3.25% in test [5]; 8.25% in test [6].
`Nc1ccc(Cl)c(S(=O)(=O)O)c1`: the growth inhibition in test [1] is 21.7%; in test [2], -4.35%; in test [3], 7.05%; in test [4] it was 8.4%; in test [5] it was 10.4%; in test [6], 17.1%.
On to `O=C(CO)c1ccc(-c2ccccc2)cc1`, for which the growth inhibition in test [1] was -8%; in test [2], -12.4%; in test [3] it was -19.1%; in test [4], -12.7%; in test [5], 4.95%; in test [6] it was 16.2%.
With `CCOc1c(F)ccc(F)c1-c1c(F)ccc(F)c1OCC`, the growth inhibition in test [1] was -7.5%; in test [2], -0.3%; in test [3], 5.65%; in test [4], 2.4%; in test [5], 3.3%; in test [6], -5.2%.
With `CC12CCC3[C@@H](CC3(C)C)C(O)(CCC1=O)C2` (stereo partly specified), the growth inhibition in test [1] was -10.4%; in test [2], -9.35%; in test [3] it was -10.8%; in test [4], -23.9%; in test [5], -5.35%; in test [6] it was -57.1%.
Take `CCNC(=O)OC1C=CS(=O)(=O)C1` (stereo unspecified): the growth inhibition was 5.25% in test [1]; -9.45% in test [2]; -0.45% in test [3]; -5.55% in test [4]; 7.95% in test [5]; -10.2% in test [6].
As for `Nc1cc(NC(=O)CO)cc(C(=O)O)c1`, the growth inhibition was 14.2% in test [1]; -1.15% in test [2]; -1% in test [3]; -0.4% in test [4]; 4.05% in test [5]; 7.1% in test [6].
In the case of `O=[N+]([O-])c1cc(C(F)(F)F)ccc1S(=O)(=O)c1ccccc1`, the growth inhibition in test [1] was 40.4%; in test [2], 8.5%; in test [3], 8.7%; in test [4], 13.7%; in test [5] it was 14.1%; in test [6], 17.6%.
With `Cc1ccc(N=Cc2cc(Br)ccc2O)cc1Cl`, the growth inhibition in test [1] was 98.6% (active); in test [2], 99% (active); in test [3], 99.1% (active); in test [4], 95% (active); in test [5] it was 98.7% (active); in test [6], 96.8% (active).
